# Measured values reported in the supplement of paper PMC7556523.
# Columns and labels:
# [1] = test system: Sporothrix brasiliensis CBS 133006; assay: growth inhibition relative to untreated control; higher = more growth inhibition (more antifungal activity), active = 80 or more; extreme values may be limits of the assay; conditions: 1 µM; 48 h
# Summary of the method: (§1)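 Yeast-form cells of the reference isolates (grown 7 days in brain heart infusion broth with 2% glucose at 36°C) were exposed at 1 x 10^5 CFU/ml to library compounds at a final 1 μM for 48 h at 35°C in 5% CO2. Growth was checked by visual inspection under an inverted light microscope and quantified by spectrophotometric readings. The value is percent growth inhibition relative to untreated control. Runs were in quadruplicate.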
# [2] = test system: Sporothrix schenckii ATCC 32286; assay: as above; conditions: 1 µM; 48 h
# Summary of the method: as §1
SMILES,growth inhibition [1],growth inhibition [2]
O=C([C@@H](c1ccc(Cl)cc1)c1cccnc1)N1CCN(c2ccc(C(F)(F)F)cc2)CC1,25.2% (inactive),2% (inactive)
Clc1ccc(Cl)c(CO[C@H]2CCCC[C@@H]2n2ccnc2)c1,18% (inactive),5.5% (inactive)
COc1ccc(C2=NN(C3CCCCCC3)C(=O)[C@@H]3CC=CC[C@H]23)cc1OCCCCOc1ccc(-c2nnn[nH]2)cc1,2.5% (inactive),9.5% (inactive)
CS(=O)(=O)N1CCC(CCn2nc(Cc3cccc4ccccc34)c3c(N)ncnc32)CC1,5.5% (inactive),14% (inactive)
Cc1noc(C)c1C(=O)N1CCCC(c2[nH]c3c(C)cccc3c2-c2ccncc2)C1 (centres undefined),7.5% (inactive),14% (inactive)
C[C@]1(O)C[C@@H](c2nc(-c3ccc4ccc(-c5ccccc5)nc4c3)c3c(N)nccn32)C1,6% (inactive),23% (inactive)
CCc1nc2ccccc2n1CC(O)COc1cc(C)ccc1Cl (centres undefined),1.25% (inactive),11% (inactive)
COc1ccc(Nc2ccccc2NC(=O)c2ccc(O)nc2)cc1,14.2% (inactive),4.25% (inactive)
CC(C)NCC(=O)Nc1cccc(C(=O)Nc2cccc(C(F)(F)F)c2)c1,11.5% (inactive),3.75% (inactive)
COC(=O)c1c(NC(=O)c2c(F)c(F)c(F)c(F)c2F)sc2c1CCCCC2,13.8% (inactive),0.75% (inactive)
CCOC(=O)c1noc(N)c1-c1ccccc1,16.5% (inactive),0% (inactive)
Cc1ccc2c(c1C)NC(=O)C21NN=C(c2ccccc2)S1 (centres undefined),7.25% (inactive),4.5% (inactive)
CC(C)/N=c1\cc2n(-c3ccc(Cl)cc3)c3ccccc3nc-2cc1Nc1ccc(Cl)cc1,7.25% (inactive),12.2% (inactive)
COC(=O)c1cccc2oc(-c3cccc(OC)c3NC(=O)c3cc(-c4ccccc4)on3)nc12,7.5% (inactive),0% (inactive)
Cc1ccc2oc(-c3cc(NC(=O)Cc4ccccc4)ccc3Cl)nc2c1,14.5% (inactive),11.2% (inactive)
CC(C(=O)Nc1ccc2oc(-c3ccncc3)nc2c1)c1ccccc1 (centres undefined),15.2% (inactive),0.5% (inactive)
Cc1ccc2[nH]c(C3CCCNC3)c(-c3ccncc3)c2c1 (centres undefined),19% (inactive),7.75% (inactive)
Cc1cc(Nc2ccncc2)n2nc(C)c(-c3ccccc3Cl)c2n1,5% (inactive),4.75% (inactive)
Cc1cc(C)n(-c2ccc(NC(=O)C3CCN(Cc4cnc(C)s4)CC3)cc2)n1,5.5% (inactive),1.25% (inactive)
CCN(CC)S(=O)(=O)c1ccc(C(=O)Nc2cc(C)nn2-c2nc(C)c(C)c(=O)[nH]2)cc1,1.25% (inactive),0% (inactive)
COc1ccc(OC)c(NCc2ccc3nc(N)nc(N)c3c2Cl)c1,93.8% (active),89.2% (active)
NCC(=O)N1CCn2c(nc(-c3ccccc3)c2Nc2ccc3c(c2)OCO3)C1,0% (inactive),0.5% (inactive)
O=C(NC1=NCCS1)c1sc2cc(F)ccc2c1Cl,0.75% (inactive),0% (inactive)
O=C1Nc2ccc(Br)cc2C12NCCc1c2[nH]c2ccccc12 (centres undefined),18.8% (inactive),4.75% (inactive)

SMILES,growth inhibition [1],growth inhibition [2]
NCC(c1cccs1)S(=O)(=O)c1ccccc1 (centres undefined),24.2% (inactive),0% (inactive)
Cn1ncc2c(N3CCOCC3)nc(NCCc3c[nH]c4ccccc34)nc21,8.25% (inactive),0% (inactive)
N#Cc1nc(-c2ccccc2F)oc1NCCc1ccccc1,3.75% (inactive),0% (inactive)
CC1COC2(CCN(c3nc(=O)c4cc(C(F)(F)F)cc([N+](=O)[O-])c4s3)CC2)O1 (centres undefined),15% (inactive),1.5% (inactive)
CC(C)(C)c1cc(C(=O)Nc2cccnc2)cc(C(=O)Nc2cccnc2)c1,6% (inactive),4% (inactive)
O=C(Nc1ccc(C(F)(F)F)c(C(F)(F)F)c1)c1cc(Cl)ccc1O,92.5% (active),62% (inactive)
Cc1cc(C)n2nc(C(=O)Nc3cc(C(F)(F)F)ccc3N3CCOCC3)nc2n1,0.25% (inactive),12.5% (inactive)
O=C(NCCc1ccccc1)c1cc(-c2cccnc2)cnc1NCC1CC1,0% (inactive),0% (inactive)
COc1cc(C2=NCCN2)cc2cc(-c3ccc(C4=NCCN4)cc3)oc12,17% (inactive),4.25% (inactive)
CCc1ccc(C(NCc2nc(N)nc(N(C)C)n2)C(C)C)cc1 (centres undefined),0% (inactive),8.75% (inactive)
COc1ccc(OC(C)C(=O)Nc2ccc(Cl)cc2C)cc1 (centres undefined),10.5% (inactive),11.2% (inactive)
CN1CCN(c2nccc3nc(-c4ccc(F)c(F)c4)[nH]c23)CC1,0% (inactive),0% (inactive)
COc1ccc(Oc2ccc([C@@H](C)N(C)c3ncc4c(N)nc(N)nc4n3)cc2)cc1,5.75% (inactive),4.25% (inactive)
Cc1cccc(Cn2ccc(NC(=O)c3ccc4c(c3)OCO4)n2)c1,7.5% (inactive),7.25% (inactive)
COC(=O)C1=C(C)NC(C)=C(C(=O)OC(C)C)C1c1cccc2nonc12 (centres undefined),10.8% (inactive),11% (inactive)
Cc1cc(C(=O)Nc2ccc(-c3ccccc3)cc2)no1,1.75% (inactive),17% (inactive)
O=C(c1cc2ccccc2o1)N1CCN(Cc2ccc3c(c2)OCO3)CC1,12.8% (inactive),7.25% (inactive)
CCCn1c(CNc2ccccc2O)nc2ccccc21,11.2% (inactive),13.2% (inactive)
Cc1ccccc1C(=O)N1N=C(Nc2ccccc2)SC1(C)C,10.5% (inactive),16% (inactive)
FC(F)(F)c1cnc(Sc2nnc(-c3ccncc3)o2)c(Cl)c1,3.5% (inactive),0% (inactive)
COc1ccccc1C(C)NCC(=O)Nc1cc(C(F)(F)F)ccc1Cl (centres undefined),9.75% (inactive),0% (inactive)
O=C(C1CCN(c2nnc(-n3cccc3)s2)CC1)N1CCC(Cc2ccccc2)CC1,7.5% (inactive),0.5% (inactive)
CCC(Sc1nc2ccccc2o1)C(=O)Nc1nccs1 (centres undefined),5.75% (inactive),15.5% (inactive)
